Test results from ChEMBL document CHEMBL4513216, “Probing the Open Global Health Chemical Diversity Library for Multistage-Active Starting Points for Next-Generation Antimalarials” (ACS Infect Dis, 2020).
The campaign covered roughly 68,000 compounds. About 2,700 (4%) showed an effect of 50% or more. The list comes from a sample in which strong results are over-represented; it also holds similar structures and randomly drawn compounds.

tested on: Plasmodium berghei; assay: Screen against P. berghei liver stage (PbLuc), transformed with Luciferase, at 2uM; format: functional, HepG2; conditions: tested at 2 uM

SMILES | INHIBITION [%]
c1ccc(Oc2cccc(OC34CCCN(CC3)C4)c2)cc1 (stereo unspecified) | 43.72
COCCCN1CCc2cncnc2C1 | -12.48
CCOc1ccccc1C(=O)NC(CC(=O)O)c1cccs1 (stereo unspecified) | -23.34
COc1ccc(C[C@H]2CN(C(=O)c3ncccn3)CC[C@@H]2OC)cc1 | 33.74
O=C(NCCCn1nc2ccccn2c1=O)Nc1ccc(F)cc1F | 4.96
O=C(c1ccsc1)N1CCC2(CCN(Cc3ccccn3)C2=O)C1 (stereo unspecified) | 57.85
O=S(=O)(c1ccccc1)N1C[C@@H]2COC[C@]2(CN2CCOCC2)C1 | 29.19
COc1ccc(C(=O)N2CCCC(n3nc(C)nc3C)C2)c(OC)c1 (stereo unspecified) | -42.39
c1cc(-c2noc([C@@H]3CCCN3CC3CC3)n2)cc(N2CCCC2)n1 | 74.33
Cc1ccc(NC2CCN(C(=O)CN(C)C3CC3)CC2)nn1 | 21.31
Fc1cccnc1O[C@@H]1CN(Cc2ccccn2)[C@@H]2CCCO[C@@H]21 | 66.64
COc1ccc(Cl)cc1S(=O)(=O)N(C)CC(=O)Nc1cccnc1 | -66.51
Cc1cc(C)n(C2CCCN(C(=O)CCCc3ccccn3)C2)n1 (stereo unspecified) | -5.15
CC[C@@H]1N(Cc2ccccn2)CCC[C@]12CCC(=O)N2CCOC | 51.05
Cc1c(NC(=O)NC2CCOCC2)cccc1C(=O)N1CCCC1 | 48.39
CSc1ccc2c(C)cc(N[C@@H](C)CO)nc2c1 | 71.67
CN(C)c1cc(CNCc2cccc3c2OCCO3)ccn1 | -15.64
CN(C)Cc1ccccc1Cn1cncc1-c1cnn(C)c1 | 55.3
CC(C)CC(NC(=O)c1ccn(C)c(=O)c1)c1cccs1 (stereo unspecified) | 9.29
COc1ccccc1CC(=O)NS(=O)(=O)c1ccc(C(N)=O)cc1 | 1.5
Cc1ccc(C)c(NC(=O)c2coc(C)n2)c1 | 48.68
Cc1ccc(C(=O)N2CCC3(CCCCC3)C2)c(=O)[nH]1 | -8.54
Cc1cnn(C2CN(CC(=O)N(C)Cc3cccs3)C2)c1 | 7.67
Cc1nc(C)c(C(=O)NCCNC(=O)Cc2cccc(F)c2)s1 | 30.91
Cc1ccc(C(=O)NS(=O)(=O)c2cccc3cnccc23)c(=O)[nH]1 | -14.17
Cc1ccc(N2CCC(C(=O)O)(n3ccc(C(C)C)n3)CC2)nn1 | -12.36

SMILES | INHIBITION [%]
O=C(C1CCCOC1)N1CCCCc2ccccc21 (stereo unspecified) | 16.09
Cc1ccc(NC(=O)C2CSCN2C(=O)c2ccncc2)c(C)c1 (stereo unspecified) | 11.95
CC1(C)CN(CC(F)(F)F)CCN1CC(=O)NC1CC1 | 65.42
CN(Cc1nc(COc2ccccc2)no1)CC1Cc2ccccc2O1 (stereo unspecified) | 8.03
Cc1ccc(CN2CC[C@H]3CO[C@H](CN4CCCC4)[C@H]3C2)o1 | 50.85
O=C(O)c1cc2n(n1)CCCN(C(=O)CCc1c[nH]c3ccccc13)C2 | 6.72
Cc1nc(CN2CCC3(CCN(C(=O)c4ccoc4C)CC3)C2)cs1 | -13.88
CN1CCN(c2ncc3c(=O)n(Cc4ccco4)ccc3n2)CC1 | 59.01
CCc1nc(-c2ccc(NC(=O)N3CCCC3)cc2)no1 | -75.24
CC(C)NC(=O)N(C)C(c1cccc(F)c1)c1ccccn1 (stereo unspecified) | -30.55
COCCN1C[C@H]2CN(Cc3cccc(OC)c3)CCN2C1=O | 36.44
Cc1ccccc1NC(=O)NCCn1nc(C(F)(F)F)n(C)c1=O | 16.54
CCC(CO)N(C/C(C)=C/c1ccco1)Cc1ccsc1 (stereo unspecified) | 5.85
CCOc1cccc(CCNC(=O)Cc2ccccc2O)n1 | 76.82
CC(C)c1ccc(S(=O)(=O)Cc2nc(N)nc(N(C)C)n2)cc1 | -25.72
C=C(C)CN(CC)Cc1nc(CC)no1 | 29.39
COc1cccc([C@H]2CN(C(C)=O)[C@@H]3CCN(Cc4ccsc4)C[C@H]23)c1 | -24.17
Cc1cncc(C2CCCN(CC3CCC3)C2)n1 (stereo unspecified) | 50.63
CC(C)Nc1cc(N2CCC(n3cc(C4CCCC4)nn3)CC2)ncn1 | -1.21
CC(C)c1noc(C[S+]([O-])CC(=O)Nc2cc(F)ccc2F)n1 (stereo unspecified) | 12.35
c1ccc(-c2nnc(CNCCn3cccn3)o2)cc1 | 51.32
CC(=O)c1cccc(OCCCC(=O)N(C)Cc2cnc(C)s2)c1 | -37.03
Cc1ccc(CN2CCC(n3cc(CN4CCC(O)CC4)nn3)CC2)s1 | 35.7
O=c1c(NCCNCCO)c(N2CCN(c3ccccc3)CC2)c1=O | -11.72
O=S1(=O)CCN2C(=N1)Oc1ccc(Cl)cc12 | 22.96
